Inconclusive results are not listed. Entries that show only a call come without a potency. A number with no mark means an inactive call. Calls of active or inactive are those of the source. The call rests on the fitted dose curve; in most records, active means well fitted cell-killing curve with a large enough effect in the repeat runs; inconclusive means weak or mixed curves, or effect the other way; inactive means flat fitted curve, though single readings scatter.

The experiment can be described thus: qHTS RealTime-Glo MT Cell Viability Assay in HEK293 cells - 0 hour (AID 1224880). Further: top concentration of the series differs between compounds; nearly all actives have a fitted effect of over 45% in size. Particulars: RealTime-Glo luminescence; series mostly up to 76.8 µM; activity change, negative = cytotoxicity: at the top concentration. In short, it runs like this: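 600 cells/well were plated with the nonlytic NanoLuc/prosubstrate reagent, pre-incubated 5 h, then given 23 nL of compound in DMSO. Incubation at 37 C for 40 h, with luminescence from viable-cell-reduced substrate read repeatedly from 0 h.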
(In general: In qHTS, concentration-response curves come from the screen itself.)
In the case of `CCC(=O)Nc1ccc(Cl)c(Cl)c1`, the Potency entry is “inactive”.
Same read-out and setting: to `ClCC(Cl)CCl` belongs “inactive”; to `ClC(Cl)(Cl)c1ccccc1`, “inactive”.
On to `CCN(CC)C(=O)C(C)Oc1cccc2ccccc12` (stereo not drawn), for which the “activity change, negative = cytotoxicity” value was -26.8%.
For `CC(C)(C#N)N=NC(C)(C)C#N`, the Potency entry is “inactive”.
Still for that read-out and setting: the value for `COP(=O)(NC(C)=O)SC` (stereo not drawn) was “inactive”; that for `CCOS(=O)(=O)OCC` was “inactive”.
With `C=CC(Cl)CCl` (stereo not drawn), the Potency result was “inactive”.
As for `C[C@]12CCC(=O)C=C1CC[C@@H]1[C@@H]2CC[C@@]2(C)[C@H]1CC[C@]2(C)O`, the “activity change, negative = cytotoxicity” value was -21.8% [at 35.3 µM].
As to `OCCOCCO`, the Potency result was “inactive”.
Still for that read-out and setting: to `Cl` belongs “inactive”; to `O=C(O)c1nn(Cc2ccc(Cl)cc2Cl)c2ccccc12`, “inactive”.
For `CC(C)(O)C(=O)Nc1ccc([N+](=O)[O-])c(C(F)(F)F)c1`, the “activity change, negative = cytotoxicity” value is 11.9%.
On to `Oc1ccc(Cl)cc1Cl`, for which the Potency entry was “inactive”.
Turning to `CC[n+]1c(-c2ccccc2)c2cc(N)ccc2c2ccc(N)cc21`, the Potency result is “inactive”.
On the same count and under the same terms, the value for `N#CC(c1ccccc1)c1ccccc1` was “inactive”; that for `CCCCCCCCCCCCCl` was “inactive”.
`CCCCOCCOC(C)=O`: the Potency result is “inactive”.
As for `[CH3][Sn]([Cl])([Cl])[Cl]`, the Potency entry is “inactive”.
Same read-out and setting: the value for `Nc1ccc([N+](=O)[O-])cc1N` was “inactive”.
Consider `ClC(Cl)(Cl)Br`, for which the Potency result is “inactive”.
Regarding `COc1ccc(C=O)cc1OC`, the Potency entry was “inactive”.
As to `Brc1ccc(Br)cc1`, the Potency result was “inactive”.

Source of the values: PubChem BioAssay (Tox21).
